Only some compounds are listed: those with a hit (about 1.4% of all), similar ones and a draw of the others.
eLon inh = E. coli protease La inhibition; purified E. coli Lon protease, fluorescence polarization; inhibition, % at 7.94 µM; hit rate 0.42% among 360,000; AID 602123; in the data active = inhibition above about 13%, passing the limit was not always enough
Bcl-xL primary = Bcl-xL (human) inhibition. Q07817. GST-Bcl-xL / FITC-Bim BH3 peptide fluorescence polarization. inhibition, % at 10.9 µM. hit rate 0.7% among 320,000. AID 2129;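 active = inhibition above the mean of all tested compounds plus 3 SD, cutoff set per campaign, cut at about 30% in these data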;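 note: inhibitors lower millipolarization by displacing the labeled peptide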
GLD-1 TGE inh = GLD-1-TGE RNA interaction inhibition (C. elegans); AID 2280; purified GLD-1 + fluorescein TGE RNA, fluorescence polarization; inhibition, % at 5.96 µM; hit rate 0.44% among 320,000; Q17339;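 active = percent inhibition above a per-plate cutoff, the plate mean of test compounds plus 3 SD, cut at about 30% in these data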
EBV gp42 block = blocks Epstein-Barr virus glycoprotein 42 binding. inhibition, % (tested at 21.74 µM). Fluorescence polarization binding assay, mP read-out. Q1HVG2. hit rate 0.42% among 220,000; in the data active = inhibition above about 50%
Target sequence (Q1HVG2 whole entry, looked up): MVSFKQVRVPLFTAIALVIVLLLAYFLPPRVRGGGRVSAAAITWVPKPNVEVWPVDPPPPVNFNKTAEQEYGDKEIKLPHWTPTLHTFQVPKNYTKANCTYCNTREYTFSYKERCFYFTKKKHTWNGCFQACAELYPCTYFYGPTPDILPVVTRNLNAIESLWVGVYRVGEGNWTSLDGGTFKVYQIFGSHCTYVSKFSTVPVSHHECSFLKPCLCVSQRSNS
MCL1 BIM primary = inhibitors of human MCL1 binding to BIM-BH3 peptide. Q07820. GST-MCL1 / FITC-Bim-BH3 fluorescence polarization. inhibition, % at 10.9 µM. hit rate 0.68% among 320,000;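 active = inhibition above the mean inhibition of all tested compounds plus 3 SD, set per campaign, cut at about 40% in these data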;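 note: higher means more loss of mP so more displacement of Bim peptide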
MEX-5 binding = C. elegans MEX-5 TCR-2 RNA binding activity; hit rate 0.38% among 300,000; activity score (negative = inhibition of binding), % at 10 µM; AID 1832; MEX-5/FITC-TCR2 RNA binding, fluorescence polarization; hits give low values;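 active = inhibition past about -25% in most replicates, and total fluorescence under double the plate's negative control median, limit read from the data; inconclusive = replicates evenly split on the limit, or fluorescence at least double controls; inactive = too little inhibition in most replicates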
Target sequence (Q9XUB2 whole entry, looked up): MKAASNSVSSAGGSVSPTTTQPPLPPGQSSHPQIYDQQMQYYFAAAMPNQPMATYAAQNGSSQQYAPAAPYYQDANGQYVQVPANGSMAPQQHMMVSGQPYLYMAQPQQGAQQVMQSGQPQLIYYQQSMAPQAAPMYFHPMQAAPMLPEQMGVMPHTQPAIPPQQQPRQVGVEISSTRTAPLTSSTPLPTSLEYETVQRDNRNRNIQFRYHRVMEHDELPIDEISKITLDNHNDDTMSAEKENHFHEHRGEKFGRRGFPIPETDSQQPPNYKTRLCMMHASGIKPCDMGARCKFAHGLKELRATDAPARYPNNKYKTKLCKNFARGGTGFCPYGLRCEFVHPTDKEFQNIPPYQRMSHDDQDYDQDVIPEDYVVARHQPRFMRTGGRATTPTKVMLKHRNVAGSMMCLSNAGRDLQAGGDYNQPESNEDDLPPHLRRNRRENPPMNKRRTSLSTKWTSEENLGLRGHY
Bcl-xL conf = counter-screen for MCL1 inhibitors: confirmation of human Bcl-xL inhibitors | shares compounds with MCL1 BIM primary | GST-Bcl-xL / FITC-Bim BH3 peptide FP binding | hit rate 54% among 1,700 | AID 2166 | inhibition, % at 10.9 µM;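 active = inhibition above a cutoff equal to the mean inhibition of all tested compounds plus 3 SD, cut at about 30% in these data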
MCL1 inh confirm = MCL1-BIM-BH3 interaction inhibition, confirmation. shares compounds with MCL1 BIM primary. GST-MCL1 / FITC-Bim-BH3 fluorescence polarization. inhibition, % at 10.9 µM. hit rate 61% among 1,700;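 active = inhibition above the average of all tested compounds plus 3 SD, cut at about 40% in these data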
Each line names hits and unclear results; the compound was inactive in the other large screens (follow-up assays come after a bar, where shown).

CCCN1C(=O)c2ccccc2NC1c1ccc(Cl)c(Cl)c1 (stereo not given)	none (no result: EBV gp42 block)
O=C(CCS(=O)(=O)c1ccccc1Cl)NC1CCCCCC1	none (no result: Bcl-xL primary, EBV gp42 block, MCL1 BIM primary, MEX-5 binding)
COc1ccc(CCNc2c(N)n(Cc3ccccc3)c(=O)[nH]c2=O)cc1OC	Bcl-xL primary 71, GLD-1 TGE inh 79, MCL1 BIM primary 96 | Bcl-xL conf 74 | MCL1 inh confirm 85
Cc1ccc(COC(=O)CCN=C2NS(=O)(=O)c3ccccc32)cc1	none (no result: EBV gp42 block)
COc1ccc(-c2cc(C(=O)O)c3c(C)nn(-c4ccccn4)c3n2)cc1	none (no result: eLon inh)
O=C1/C(=C/c2ccccc2)Nc2ccccc21	Bcl-xL primary 64, MCL1 BIM primary 57 | Bcl-xL conf 56 | MCL1 inh confirm 82
CN(C)CCn1c(=O)n(Cc2ccccc2)c(=O)c2c3c(sc21)CCCCC3	none (no result: EBV gp42 block)
Cc1ccc(S(=O)(=O)N2[C@@H](c3ccccc3)C(C(=O)O)=CC[C@H]2c2ccc(C(C)C)cc2)cc1	none (no result: EBV gp42 block, MEX-5 binding)
Cc1cc(C)c(S(=O)(=O)N2CCN(CCN3C(=O)c4cccc5cccc(c45)C3=O)CC2)cc1[N+](=O)[O-]	none (no result: eLon inh, Bcl-xL primary, GLD-1 TGE inh, MCL1 BIM primary, MEX-5 binding)
CCCCC1=CC2=CC(=O)C(C)(OC(=O)c3ccc(Cl)nc3)C(=O)C2=CO1 (stereo not given)	Bcl-xL primary 52, GLD-1 TGE inh 68, MCL1 BIM primary 66, MEX-5 binding -29 (no result: eLon inh, EBV gp42 block) | Bcl-xL conf 48 | MCL1 inh confirm 65
CC1(C)CCN2CCC(C)(C)c3c(O)ccc1c32	Bcl-xL primary 141, GLD-1 TGE inh 77, MCL1 BIM primary 170 (no result: EBV gp42 block) | Bcl-xL conf inactive | MCL1 inh confirm inactive
N#Cc1c(SCC(=O)Nc2nncs2)sc2c(O)cc(=O)[nH]c12	Bcl-xL primary 34, MCL1 BIM primary 70 (no result: EBV gp42 block) | Bcl-xL conf inactive | MCL1 inh confirm 53
CN1CCc2cccc3c2[C@@H]1Cc1ccc(O)c(O)c1-3	Bcl-xL primary 49, MCL1 BIM primary 71 (no result: MEX-5 binding) | Bcl-xL conf inactive | MCL1 inh confirm inactive
Cc1ccc(C)c(Cn2c(=O)n(CCCC(=O)NCc3ccco3)c(=O)c3ccccc32)c1	none
CN1C(=O)c2cccc3c(N(C)C)ccc(c23)C1=O	Bcl-xL primary 74.6, MCL1 BIM primary 88.7 (no result: EBV gp42 block) | Bcl-xL conf 31.3 | MCL1 inh confirm inactive
CCOc1ccc(S(=O)(=O)N(C)CC(=O)NCc2ccccn2)cc1	none (no result: EBV gp42 block)
COc1ccc([C@H]2C[C@@H](O)C[C@@H](CCn3cc(-c4ccccc4)nn3)O2)cc1	none (no result: Bcl-xL primary, GLD-1 TGE inh, EBV gp42 block, MCL1 BIM primary, MEX-5 binding)
Cn1c(N)c(C(=O)CSc2nnc(C3CC3)n2-c2ccccc2)c(=O)n(C)c1=O	MCL1 BIM primary 58.2 (no result: EBV gp42 block, MEX-5 binding) | Bcl-xL conf inactive | MCL1 inh confirm inactive
COc1ccc(NC(=O)COc2cccc(C(F)(F)F)c2)cn1	Bcl-xL primary 71, GLD-1 TGE inh 61, MCL1 BIM primary 70 (no result: EBV gp42 block) | Bcl-xL conf 82 | MCL1 inh confirm 92
COc1ccc(C2CC(c3ccc(OC)cc3OC(C)=O)=NN2C(=O)c2ccccc2)cc1 (stereo not given)	MCL1 BIM primary 92 (no result: EBV gp42 block) | Bcl-xL conf 36 | MCL1 inh confirm 49
Cc1ccc(C(=O)N2CC(=O)Nc3ccc(F)cc3C2c2ccc(F)cc2)cc1[N+](=O)[O-] (stereo not given)	none
c1coc(Cn2nnnc2CN2CCN(C3CCCC3)CC2)c1	MCL1 BIM primary 40 | Bcl-xL conf inactive | MCL1 inh confirm inactive
O=C1C(Nc2cccc(O)c2)=C(N2CCCCC2)C(=O)c2ccccc21	Bcl-xL primary 56.8, GLD-1 TGE inh 70.6, MCL1 BIM primary 54.6 | Bcl-xL conf inactive | MCL1 inh confirm inactive
O=Cc1cccc(OC(=O)/C=C/c2ccco2)c1	MCL1 BIM primary 50 (no result: EBV gp42 block) | Bcl-xL conf inactive | MCL1 inh confirm 52
O=C(CN1CCCc2ccccc21)NCc1ccccc1Cl	Bcl-xL primary 62, MCL1 BIM primary 68 | Bcl-xL conf inactive | MCL1 inh confirm inactive
COc1ccc(NC(=O)C2(C)Cc3c(-c4ccc(N(C)C)cc4)ccnc3O2)cc1 (stereo not given)	none (no result: Bcl-xL primary, GLD-1 TGE inh, EBV gp42 block, MCL1 BIM primary, MEX-5 binding)
CCOC(=O)N1CCC(NC(=O)CC2C(=O)NCCN2Cc2ccccc2F)CC1 (stereo not given)	none (no result: EBV gp42 block)
O=C(Nc1ccc(C(=O)N2CCCC2)cc1)C1CCC1	none (no result: Bcl-xL primary, GLD-1 TGE inh, EBV gp42 block, MCL1 BIM primary, MEX-5 binding)
CN1CCN(C2=Nc3c(Cl)cc(Cl)c4cccc2c34)CC1	Bcl-xL primary 74.7, GLD-1 TGE inh 39.9, EBV gp42 block 63.1, MCL1 BIM primary 80.0 | Bcl-xL conf 82.3 | MCL1 inh confirm 109.7
Cn1nc(-c2ccccc2)c2nc3ccccc3nc21	Bcl-xL primary 55.6, EBV gp42 block 126.3, MCL1 BIM primary 55.4, MEX-5 binding inconclusive | Bcl-xL conf 101.5 | MCL1 inh confirm 111.1
COc1ccc(OC)c(NC(=O)NCCCCc2ccccc2)c1	none (no result: EBV gp42 block)
COc1ccc(OC)c(NC(=O)COC(=O)c2cc3c(s2)CCC3)c1	MCL1 BIM primary 57 | Bcl-xL conf inactive | MCL1 inh confirm 43
O=C(CN1c2cccc3cccc(c23)S1(=O)=O)N1CCN(c2ccccc2)CC1	none (no result: Bcl-xL primary, EBV gp42 block, MCL1 BIM primary, MEX-5 binding)
Cc1cc(Cl)nc(Cl)c1C(=O)NCc1ccc(Cl)cc1	none (no result: EBV gp42 block)
CCN1CCN(Cc2c(O)ccc3c2O/C(=C\c2ccccc2)C3=O)CC1	Bcl-xL primary 54, MCL1 BIM primary 55, MEX-5 binding -34 | Bcl-xL conf 59 | MCL1 inh confirm 62
CCCNc1c(F)c(F)c2c(C)c3ccccc3nc2c1F	eLon inh 60, Bcl-xL primary 114, GLD-1 TGE inh 83, EBV gp42 block 134, MCL1 BIM primary 125, MEX-5 binding -29 | Bcl-xL conf 106 | MCL1 inh confirm 123
CC(C)NC(=O)C1(C)CCCN1C(=O)c1cc(C#N)cs1 (stereo not given)	none (no result: Bcl-xL primary, GLD-1 TGE inh, EBV gp42 block, MCL1 BIM primary, MEX-5 binding)
CCN(CC)S(=O)(=O)c1ccc2c(c1)nc(CCC(=O)Nc1ccc3c(c1)OCO3)n2CC	none
CN1C=CC2=C(C#N)C(N)C(C#N)(C#N)[C@H](c3ccccc3)[C@H]2C1 (stereo not given in full)	Bcl-xL primary 81, MCL1 BIM primary 92, MEX-5 binding inconclusive | Bcl-xL conf 31 | MCL1 inh confirm inactive
Cc1nnc(SCC(=O)Nc2sccc2C#N)s1	MCL1 BIM primary 53 (no result: EBV gp42 block) | Bcl-xL conf inactive | MCL1 inh confirm inactive
O=C1NC(=O)C(c2ccccc2[N+](=O)[O-])=C1Nc1ccc(O)c(Cl)c1	MCL1 BIM primary 50 (no result: EBV gp42 block) | Bcl-xL conf inactive | MCL1 inh confirm inactive
CCN(CC)C(=O)c1cn(CCC#N)nc1-c1ccc(F)cc1	none
NC1=NC(=O)/C(=C\c2ccco2)S1	Bcl-xL primary 55.1, MCL1 BIM primary 83.8 | Bcl-xL conf 43.5 | MCL1 inh confirm 63.8
CCc1ccc(N2CC(C(=O)OCc3nc4ccsc4c(=O)[nH]3)CC2=O)cc1 (stereo not given)	MCL1 BIM primary 40.5 (no result: EBV gp42 block, MEX-5 binding) | Bcl-xL conf 32.9 | MCL1 inh confirm 48.9
